Measured values from PubChem BioAssay.
Activity calls are given as the source filed them.

Tests used:
[1] = tested on: PRMT1 (protein arginine N-methyltransferase 1); experiment: PRMT1 binders on small-molecule microarrays, primary screen, biochemical, small-molecule microarray, 635 nm fluorescence (AID 1088); conditions: small-molecule microarray binding, higher = more signal;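 also: binding of Prmt1 protein to compounds spotted on small-molecule microarray slides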
[2] = yeast growth modulation, basal conditions, primary screen, YJM789 clinical isolate, OD600, 24 h (AID 1089);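 also: growth of clinical yeast isolate S. cerevisiae YJM 789 seeded 1000 cells per well; test concentration not given here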; conditions: S. cerevisiae YJM789 growth, higher = more signal, called active from +8 up or from −8 down
[3] = fission yeast growth modulation, primary screen, strain 972, OD600, 24 h, no modulator (AID 1090);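 also: basal condition with compound alone and no growth modifier present; test concentration not given here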; conditions: S. pombe 972 growth, higher = more signal, called active from +8 up or from −8 down
[4] = S. cerevisiae growth modulation with rapamycin, primary screen, strain BY4716, OD600, 96 h (AID 1091); conditions: higher = more signal, called active from +8 up or from −8 down; also: test concentration not given here
[5] = target: Torsin-1A-interacting protein 2 (Homo sapiens) (UniProt Q8NFQ8); experiment: LULL1 binders on small-molecule microarray, primary screen, cell lysate, human LULL1 lysate, 635/667 nm fluorescence (AID 1092); conditions: hLULL1 lysate binding, 635 nm fluorescence, higher = more signal;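 also: probe is lysate of COS7 cells overexpressing human LULL1; score merges per-feature 667 nm fluorescence with signal-to-noise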
[6] = E. coli growth modulation, two-sided OD650, primary screen, E. coli filamentation project, strain DRC41, 24 h (AID 1093); conditions: OD650, 24 h, higher = more signal, called active from +8 up or from −8 down;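 also: MC1000 strain lacking acrAB efflux and sulA so SOS filamentation is blocked; test concentration not given here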
[7] = small-molecule microarray binders of probe aLefty2, primary screen, biochemical, biotinylated probe, 635/667 nm fluorescence (AID 1094); conditions: higher = more signal;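 also: score merges spot fluorescence near 667 nm with spot signal-to-noise ratio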
[8] = tested on: Noggin (protein binding on small-molecule microarray); experiment: Noggin binders on small-molecule microarray, primary screen, biochemical, 635/667 nm fluorescence (AID 1095); conditions: 635 nm fluorescence, higher = more signal;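 also: score merges 667 nm feature fluorescence with signal to noise over triplicate slides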
[9] = target: Neurogenic locus notch homolog protein 3 (Homo sapiens) (UniProt Q9UM47); experiment: NOTCH3 binders on small-molecule microarray, primary screen, biochemical, 635/667 nm fluorescence (AID 1096); conditions: NOTCH3 binding, 635 nm fluorescence, higher = more signal
[10] = small-molecule microarray binders of probe aEGFR, primary screen, biochemical, biotinylated probe, 635/667 nm fluorescence (AID 1097); conditions: higher = more signal;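 also: probe is a biotinylated anti-EGFR antibody binding compounds printed on slides; score combines fluorescence near 667 nm and signal to noise of each spot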
[11] = tested on: Plasmodium falciparum Sir2 (PF13_0152, Sir2A); experiment: pfSir2 binders on small-molecule microarrays, primary screen, biochemical, small-molecule microarray, 635 nm fluorescence (AID 1098); conditions: small-molecule microarray binding, fluorescence 635 nm; higher = more signal;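 also: score merges spot fluorescence intensity with its signal-to-noise ratio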
[12] = small-molecule microarray binders of probe aDKK1, primary screen, biochemical, biotinylated probe, 635/667 nm fluorescence (AID 1099); conditions: higher = more signal;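 also: score merges 667nm spot fluorescence with signal to noise across triplicate slides; reference of the scale not given here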
[13] = small-molecule microarray binders of probe aCHRDL2, primary screen, biochemical, biotinylated probe, 635/667 nm fluorescence (AID 1100); conditions: higher = more signal
[14] = splicing luciferase reporter signal modulators, primary screen, spliceosome inhibition project, cell-based, HEK293, splice +/- reporter (AID 1101); conditions: luminescence, 24 h, higher = more signal, called active from +8 up or from −8 down;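 also: HEK293 cells carrying a splicing-competent luciferase reporter gene; test concentration not given here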
[15] = target: Fibroblast growth factor 10 (Homo sapiens) (UniProt O15520); experiment: FGF10 binders on small-molecule microarrays, primary screen, biochemical, small-molecule microarray, 635 nm fluorescence (AID 1102); conditions: FGF10 binding, fluorescence 635 nm, higher = more signal
[16] = tested on: glycogen synthase kinase-3 (GSK3A per assay name; protocol says GSK3B); experiment: GSK3 binders on small-molecule microarrays, primary screen, biochemical, small-molecule microarray, 635 nm fluorescence, GSK3A (AID 1103); conditions: small-molecule microarray binding, fluorescence 635 nm; higher = more signal; also: the record names both GSK3A and GSK3B
[17] = target: Epidermal growth factor receptor (Homo sapiens) (UniProt P00533); experiment: EGFR binders on small-molecule microarrays, primary screen, biochemical, small-molecule microarray, 635 nm fluorescence (AID 1104); conditions: EGFR binding, higher = more signal;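 also: score merges 667 nm emission intensity with spot signal to noise over triplicate slides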
[18] = target: Follistatin-related protein 3 (Homo sapiens) (UniProt O95633); experiment: FSTL3 binders on small-molecule microarrays, primary screen, biochemical, small-molecule microarray, 635 nm fluorescence (AID 1105); conditions: FSTL3 binding, higher = more signal;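 also: score merges emission near 667 nm and signal to noise per printed spot across three slides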
[19] = target: Dickkopf-related protein 1 (Homo sapiens) (UniProt O94907); experiment: DKK1 binders on small-molecule microarrays, primary screen, biochemical, small-molecule microarray, 635 nm fluorescence scan (AID 1106); conditions: DKK1 binding, higher = more signal;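 also: score merges emission near 667 nm with signal to noise over three replicate slides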
[20] = tested on: Inhibin beta A chain (activin A); experiment: INHBA (activin A) binders on microarrays, primary screen, biochemical, small-molecule microarray, 635 nm fluorescence scan (AID 1107); conditions: small-molecule microarray binding, higher = more signal;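 also: mouse activin A protein probed at 4.33 µg/mL on printed slides; score merges bound-protein fluorescence near 667 nm with spot signal-to-noise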

Follistatin-related protein 3 (Homo sapiens), sequence (O95633 whole entry, looked up): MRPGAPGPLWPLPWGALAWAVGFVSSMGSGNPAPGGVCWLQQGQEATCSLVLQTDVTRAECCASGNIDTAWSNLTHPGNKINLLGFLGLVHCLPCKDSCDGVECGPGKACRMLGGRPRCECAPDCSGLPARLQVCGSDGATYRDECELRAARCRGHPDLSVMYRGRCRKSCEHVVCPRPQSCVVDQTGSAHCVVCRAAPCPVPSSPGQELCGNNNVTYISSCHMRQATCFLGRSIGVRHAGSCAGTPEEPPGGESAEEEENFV
Neurogenic locus notch homolog protein 3 (Homo sapiens), sequence (Q9UM47 whole entry, looked up): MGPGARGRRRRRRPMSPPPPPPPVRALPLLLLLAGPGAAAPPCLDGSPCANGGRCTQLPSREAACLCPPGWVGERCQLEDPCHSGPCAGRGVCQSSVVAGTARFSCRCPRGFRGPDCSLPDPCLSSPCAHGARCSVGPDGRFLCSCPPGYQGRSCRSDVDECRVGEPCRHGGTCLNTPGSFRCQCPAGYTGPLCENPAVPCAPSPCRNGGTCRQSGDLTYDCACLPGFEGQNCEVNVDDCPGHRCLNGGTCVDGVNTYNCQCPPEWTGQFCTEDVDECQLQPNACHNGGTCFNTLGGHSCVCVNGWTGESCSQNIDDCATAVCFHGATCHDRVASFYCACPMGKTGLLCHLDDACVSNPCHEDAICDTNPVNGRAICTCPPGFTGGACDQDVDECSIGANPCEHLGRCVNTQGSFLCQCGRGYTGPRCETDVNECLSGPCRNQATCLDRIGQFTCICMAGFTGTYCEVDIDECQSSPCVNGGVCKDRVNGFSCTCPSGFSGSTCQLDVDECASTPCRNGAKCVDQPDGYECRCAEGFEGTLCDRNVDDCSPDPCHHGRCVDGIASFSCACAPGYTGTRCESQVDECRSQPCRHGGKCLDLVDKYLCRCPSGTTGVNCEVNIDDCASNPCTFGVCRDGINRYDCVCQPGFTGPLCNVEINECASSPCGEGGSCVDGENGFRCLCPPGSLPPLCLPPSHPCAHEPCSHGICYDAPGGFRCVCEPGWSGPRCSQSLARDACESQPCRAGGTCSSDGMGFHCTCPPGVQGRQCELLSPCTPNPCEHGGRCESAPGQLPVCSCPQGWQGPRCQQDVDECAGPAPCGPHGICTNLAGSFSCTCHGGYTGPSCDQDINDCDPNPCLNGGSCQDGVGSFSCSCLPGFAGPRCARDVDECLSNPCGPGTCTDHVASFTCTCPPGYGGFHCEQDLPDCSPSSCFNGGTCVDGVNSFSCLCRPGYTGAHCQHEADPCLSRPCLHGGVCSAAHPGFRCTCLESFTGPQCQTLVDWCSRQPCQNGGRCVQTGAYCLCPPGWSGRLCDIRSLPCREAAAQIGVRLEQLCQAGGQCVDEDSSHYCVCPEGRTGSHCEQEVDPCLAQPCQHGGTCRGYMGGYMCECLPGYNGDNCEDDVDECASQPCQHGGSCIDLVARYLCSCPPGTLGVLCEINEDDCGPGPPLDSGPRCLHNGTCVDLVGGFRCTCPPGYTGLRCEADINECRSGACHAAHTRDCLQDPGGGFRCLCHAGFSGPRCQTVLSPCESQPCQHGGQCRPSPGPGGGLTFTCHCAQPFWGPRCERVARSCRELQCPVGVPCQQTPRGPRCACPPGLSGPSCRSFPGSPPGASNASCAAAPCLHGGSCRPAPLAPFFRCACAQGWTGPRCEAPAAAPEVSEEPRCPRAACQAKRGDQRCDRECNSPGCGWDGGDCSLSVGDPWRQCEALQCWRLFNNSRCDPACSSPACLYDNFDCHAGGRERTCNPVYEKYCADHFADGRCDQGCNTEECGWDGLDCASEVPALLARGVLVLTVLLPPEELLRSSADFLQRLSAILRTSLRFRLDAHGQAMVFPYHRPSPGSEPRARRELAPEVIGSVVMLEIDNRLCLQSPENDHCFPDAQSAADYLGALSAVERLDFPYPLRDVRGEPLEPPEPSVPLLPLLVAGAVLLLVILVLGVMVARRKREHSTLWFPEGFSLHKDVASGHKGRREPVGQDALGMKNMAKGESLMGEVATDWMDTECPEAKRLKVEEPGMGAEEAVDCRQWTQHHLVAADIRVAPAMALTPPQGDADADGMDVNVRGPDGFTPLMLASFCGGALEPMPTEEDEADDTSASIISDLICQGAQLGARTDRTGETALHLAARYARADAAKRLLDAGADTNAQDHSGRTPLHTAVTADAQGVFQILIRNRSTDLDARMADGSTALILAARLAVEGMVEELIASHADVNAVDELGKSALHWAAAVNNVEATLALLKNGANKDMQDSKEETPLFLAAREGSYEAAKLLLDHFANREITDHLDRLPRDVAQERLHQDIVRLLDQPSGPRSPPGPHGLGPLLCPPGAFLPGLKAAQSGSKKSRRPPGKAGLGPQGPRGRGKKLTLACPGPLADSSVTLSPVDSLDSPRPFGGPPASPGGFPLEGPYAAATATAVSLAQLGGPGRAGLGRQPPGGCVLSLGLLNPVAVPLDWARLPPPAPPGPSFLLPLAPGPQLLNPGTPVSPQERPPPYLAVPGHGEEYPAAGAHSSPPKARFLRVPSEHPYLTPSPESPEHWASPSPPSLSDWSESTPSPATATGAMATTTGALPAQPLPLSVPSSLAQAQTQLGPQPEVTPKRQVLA
Epidermal growth factor receptor (Homo sapiens), sequence (P00533 whole entry, looked up): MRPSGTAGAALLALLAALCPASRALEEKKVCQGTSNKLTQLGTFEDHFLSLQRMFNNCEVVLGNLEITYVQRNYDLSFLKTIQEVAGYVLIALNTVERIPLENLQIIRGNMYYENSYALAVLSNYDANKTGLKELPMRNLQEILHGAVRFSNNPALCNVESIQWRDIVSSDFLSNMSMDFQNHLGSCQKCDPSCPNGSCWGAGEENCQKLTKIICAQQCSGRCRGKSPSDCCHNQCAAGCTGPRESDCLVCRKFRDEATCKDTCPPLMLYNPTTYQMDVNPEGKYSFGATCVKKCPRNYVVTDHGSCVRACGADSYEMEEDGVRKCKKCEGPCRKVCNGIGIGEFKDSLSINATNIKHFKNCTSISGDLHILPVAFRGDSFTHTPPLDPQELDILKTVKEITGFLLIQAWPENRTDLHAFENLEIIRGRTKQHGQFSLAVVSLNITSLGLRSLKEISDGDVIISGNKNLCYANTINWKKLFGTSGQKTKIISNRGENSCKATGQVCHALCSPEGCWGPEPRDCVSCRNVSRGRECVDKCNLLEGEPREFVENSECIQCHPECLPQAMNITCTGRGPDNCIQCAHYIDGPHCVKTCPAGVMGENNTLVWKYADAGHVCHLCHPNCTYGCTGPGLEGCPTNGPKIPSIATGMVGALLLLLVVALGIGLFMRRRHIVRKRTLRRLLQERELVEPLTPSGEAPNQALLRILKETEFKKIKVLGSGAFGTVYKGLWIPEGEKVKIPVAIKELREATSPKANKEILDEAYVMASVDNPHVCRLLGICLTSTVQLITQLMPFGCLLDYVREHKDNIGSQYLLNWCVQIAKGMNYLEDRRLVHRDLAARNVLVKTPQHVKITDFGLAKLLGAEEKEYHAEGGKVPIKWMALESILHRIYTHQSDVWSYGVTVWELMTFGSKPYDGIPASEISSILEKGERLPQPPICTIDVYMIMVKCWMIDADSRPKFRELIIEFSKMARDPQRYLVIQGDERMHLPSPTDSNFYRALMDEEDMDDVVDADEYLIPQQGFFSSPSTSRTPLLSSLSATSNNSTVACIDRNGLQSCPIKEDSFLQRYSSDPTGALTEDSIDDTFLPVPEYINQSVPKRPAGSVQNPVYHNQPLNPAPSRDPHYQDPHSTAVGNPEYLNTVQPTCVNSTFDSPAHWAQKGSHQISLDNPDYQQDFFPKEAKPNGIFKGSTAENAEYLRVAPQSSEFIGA
Fibroblast growth factor 10 (Homo sapiens), sequence (O15520 whole entry, looked up): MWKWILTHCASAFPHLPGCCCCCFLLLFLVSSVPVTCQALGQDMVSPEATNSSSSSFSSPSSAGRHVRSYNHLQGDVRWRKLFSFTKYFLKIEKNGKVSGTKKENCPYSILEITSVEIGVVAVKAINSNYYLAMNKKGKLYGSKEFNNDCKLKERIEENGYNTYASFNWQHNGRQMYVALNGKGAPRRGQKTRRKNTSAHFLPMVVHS
Torsin-1A-interacting protein 2 (Homo sapiens), sequence (Q8NFQ8 whole entry, looked up): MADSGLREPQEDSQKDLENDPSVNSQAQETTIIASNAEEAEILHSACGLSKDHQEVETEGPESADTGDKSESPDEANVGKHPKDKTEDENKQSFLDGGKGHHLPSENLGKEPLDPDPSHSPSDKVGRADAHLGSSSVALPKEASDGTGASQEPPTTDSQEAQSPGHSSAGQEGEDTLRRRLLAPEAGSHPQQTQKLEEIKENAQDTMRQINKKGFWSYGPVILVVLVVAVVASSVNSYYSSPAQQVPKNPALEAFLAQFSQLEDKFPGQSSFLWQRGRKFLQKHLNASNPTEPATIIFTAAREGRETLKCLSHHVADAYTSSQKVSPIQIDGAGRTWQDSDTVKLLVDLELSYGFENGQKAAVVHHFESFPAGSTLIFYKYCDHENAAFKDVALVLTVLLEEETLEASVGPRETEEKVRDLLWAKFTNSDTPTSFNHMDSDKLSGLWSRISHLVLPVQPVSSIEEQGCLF
Dickkopf-related protein 1 (Homo sapiens), sequence (O94907 whole entry, looked up): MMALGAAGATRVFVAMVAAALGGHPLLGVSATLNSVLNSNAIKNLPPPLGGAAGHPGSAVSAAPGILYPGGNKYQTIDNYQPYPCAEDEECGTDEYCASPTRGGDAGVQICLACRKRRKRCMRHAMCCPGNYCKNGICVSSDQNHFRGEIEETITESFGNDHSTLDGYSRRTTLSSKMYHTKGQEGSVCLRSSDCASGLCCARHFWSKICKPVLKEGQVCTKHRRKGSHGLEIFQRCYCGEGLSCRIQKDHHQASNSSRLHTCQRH

With CCN(CC)c1ccc(N2CC=CC34O[C@@H]5/C=C\CCC(C)OC(=O)C5[C@H]3C(=O)N(CCCCCCO)[C@@H]4C2=O)cc1 (stereo not given in full) the composite z-score [1] was -0.661, the z-score [2] was -0.13 (inactive) and the z-score [3] was -0.147 (inactive). The z-score [4] was 0.252 (inactive), the composite z-score [5] was 0.989 and the z-score [6] was 0.477 (inactive). The composite z-score [7] was -0.204, the composite z-score [8] was -0.668 and the composite z-score [9] was -0.318. For the same compound, the composite z-score [10] was -0.21, the composite z-score [11] was 0.586 and the composite z-score [12] was -0.331. For the same compound, the composite z-score [13] was 0.0224, the z-score [14] was 0.449 (inactive) and the composite z-score [15] was -0.0455. It also gave a composite z-score [16] of -0.624, a composite z-score [17] of -0.782 and a composite z-score [18] of -0.622. For the same compound, the composite z-score [19] was -0.471 and the composite z-score [20] was 1.04.
With O=[N+]([O-])c1ccc(C[n+]2ccc(CCCO)cc2)o1 the composite z-score [1] was 0.464, the z-score [2] was 0.593 (inactive) and the z-score [3] was -12.9 (active). The z-score [4] was -0.302 (inactive), the composite z-score [5] was 2.46 and the z-score [6] was -2.76 (inactive). The composite z-score [7] was 0.24, the composite z-score [8] was 1.73 and the composite z-score [9] was 1.07. The composite z-score [10] was 0.296, the composite z-score [11] was 0.513 and the composite z-score [12] was 0.762. For the same compound, the composite z-score [13] was 0.805, the z-score [14] was 0.115 (inactive) and the composite z-score [15] was 1.54. The composite z-score [16] was 0.634, the composite z-score [17] was 0.396 and the composite z-score [18] was 1.13. It also gave a composite z-score [19] of 1.08 and a composite z-score [20] of 0.918.
With [N-]=[N+]=NCc1ccccc1[C@@H]1OC(c2ccc(OCCCO)cc2)=N[C@]1(Cc1ccccc1)C(=O)O the composite z-score [1] was 1.54, the z-score [2] was 0.452 (inactive) and the z-score [3] was -1.11 (inactive). The z-score [4] was -0.486 (inactive), the composite z-score [5] was 3.2 and the z-score [6] was 0.652 (inactive). For the same compound, the composite z-score [7] was 0.0769, the composite z-score [8] was -0.0061 and the composite z-score [9] was 0.315. It also gave a composite z-score [10] of 0.271, a composite z-score [11] of 1.03 and a composite z-score [12] of 0.175. For the same compound, the composite z-score [13] was 0.917, the z-score [14] was -0.013 (inactive) and the composite z-score [15] was 0.661. It also gave a composite z-score [16] of 0.294, a composite z-score [17] of -0.321 and a composite z-score [18] of -0.086. The composite z-score [19] was -0.617 and the composite z-score [20] was 1.2.
With O=C1O[C@H](c2ccccc2)[C@H](c2ccccc2)N2[C@H]1[C@@H](C(=O)N1CCCCCCC1)[C@]1(C(=O)Nc3ccc(C#CC4=CCCCC4)cc31)[C@H]2c1ccc(O)cc1 the composite z-score [1] was 1.56, the z-score [2] was -0.177 (inactive) and the z-score [3] was 0.218 (inactive). The z-score [4] was 0.791 (inactive), the composite z-score [5] was 5.19 and the z-score [6] was 1.26 (inactive). It also gave a composite z-score [7] of 1.91, a composite z-score [8] of 2.3 and a composite z-score [9] of 1.02. It also gave a composite z-score [10] of 1.47, a composite z-score [11] of 2.14 and a composite z-score [12] of 3.14. The composite z-score [13] was 1.72, the z-score [14] was -0.944 (inactive) and the composite z-score [15] was 1.67. For the same compound, the composite z-score [16] was 1.5, the composite z-score [17] was 2.04 and the composite z-score [18] was 1.69. For the same compound, the composite z-score [19] was 2.71 and the composite z-score [20] was 2.04.
With CC(C)(C)OC(=O)CC[C@@]1(C(N)=O)N=C(c2ccc(OCCCO)cc2)O[C@@H]1c1ccccc1N=[N+]=[N-] the composite z-score [1] was 1.16, the z-score [2] was 0.745 (inactive) and the z-score [3] was -0.86 (inactive). For the same compound, the z-score [4] was -0.579 (inactive), the composite z-score [5] was 3.41 and the z-score [6] was 0.77 (inactive). For the same compound, the composite z-score [7] was 0.0539, the composite z-score [8] was 0.465 and the composite z-score [9] was 0.976. It also gave a composite z-score [10] of -0.019, a composite z-score [11] of 1.73 and a composite z-score [12] of 0.751. For the same compound, the composite z-score [13] was 0.83, the z-score [14] was -0.809 (inactive) and the composite z-score [15] was 1.46. It also gave a composite z-score [16] of 1.22, a composite z-score [17] of -0.0882 and a composite z-score [18] of 0.616. The composite z-score [19] was -0.103 and the composite z-score [20] was 0.988.
